According to PubChem BioAssay (NCI):
This is part of a sample that, as a whole, favours compounds with a hit. Of some 79,000 tested, about 15% had one in any assay. A number with no mark means an inactive call. Active and inactive are the calls of the source. No stated cut-off is given here; in the data, active means growth inhibition above about 70%; inactive means the rest.

Experiments:
[1] = NCI Yeast Anticancer Drug Screen. Data for the rad50 strain (AID 155);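 further: 0% = growth of vehicle-only cultures of the same strain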; conditions: S. cerevisiae rad50 strain growth inhibition, hits give high values
Outline: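 Inhibition values express reduced yeast growth in compound-treated cultures relative to vehicle-treated controls.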

[2] = NCI Yeast Anticancer Drug Screen. Data for the mec2-1 strain (AID 157); conditions: S. cerevisiae mec2-1 strain, hits give high values
Outline: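 Mutant yeast (mec2-1) grown with compound; growth inhibition relative to vehicle control reported.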

[3] = NCI Yeast Anticancer Drug Screen. Data for the sgs1 mgt1 strain (AID 161);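 further: 0% = growth of cultures given vehicle only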; conditions: S. cerevisiae sgs1 mgt1 strain, hits give high values
Outline: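 Growth of a repair-deficient yeast mutant was monitored after compound treatment and expressed as inhibition relative to vehicle-treated cultures.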

[4] = NCI Yeast Anticancer Drug Screen. Data for the cln2 rad14 strain (AID 165);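 further: 0% = growth equal to vehicle treated cultures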; conditions: S. cerevisiae cln2 rad14 strain, hits give high values
Outline: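 Readout is yeast growth inhibition versus vehicle-treated controls, using a strain with cln2 and rad14 alterations exposed to compound.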

[5] = NCI Yeast Anticancer Drug Screen. Data for the bub3 strain (AID 167); conditions: S. cerevisiae bub3 mutant strain, hits give high values
Outline: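 Steps: expose the mutant yeast strain to compound; grow alongside vehicle-treated cultures; measure growth; express inhibition against the vehicle cultures.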

[6] = NCI Yeast Anticancer Drug Screen. Data for the mlh1 rad18 strain (AID 175); conditions: S. cerevisiae mlh1 rad18 strain growth inhibition, hits give high values
Outline: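 Genetically defined yeast (DNA repair-deficient) exposed to compounds; growth inhibition determined relative to vehicle.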

[7] = at 5.0 µM (retest, dose inferred, filed as 0.5)
[8] = at 50.0 µM (retest, dose inferred, filed as 5.0)

C=C(C(N)=O)C(N)C(=O)O (centres undefined)
growth inhibition [1, 7]: -5%
growth inhibition [1, 8]: 9%
growth inhibition ([1]; at 50.0 µM): -20.1%
growth inhibition [2, 7]: 6%
growth inhibition [2, 8]: -2%
growth inhibition ([2]; at 50.0 µM): 9.85%
growth inhibition [3, 7]: -1%
growth inhibition [3, 8]: 0%
growth inhibition ([3]; at 50.0 µM): 13.1%
growth inhibition [4, 7]: 9%
growth inhibition [4, 8]: 2%
growth inhibition ([4]; at 50.0 µM): -7.4%
growth inhibition [5, 7]: -16%
growth inhibition [5, 8]: -2%
growth inhibition ([5]; at 50.0 µM): 40.5%
growth inhibition [6, 7]: 11%
growth inhibition [6, 8]: 32%
growth inhibition ([6]; at 50.0 µM): 7.45%

COc1cc(OC)c(/C=C/c2c3ccccc3cc[n+]2C)c(OC)c1
growth inhibition [1, 7]: 66%
growth inhibition [1, 8]: 77% (active)
growth inhibition ([1]; at 50.0 µM): 61.6%
growth inhibition [2, 7]: 33%
growth inhibition [2, 8]: 54%
growth inhibition ([2]; at 50.0 µM): 49.5%
growth inhibition [3, 7]: 67%
growth inhibition [3, 8]: 84% (active)
growth inhibition ([3]; at 50.0 µM): 69.5%
growth inhibition [4, 7]: 46%
growth inhibition [4, 8]: 64%
growth inhibition ([4]; at 50.0 µM): 9.85%
growth inhibition [5, 7]: 67%
growth inhibition [5, 8]: 79% (active)
growth inhibition ([5]; at 50.0 µM): 59.3%
growth inhibition [6, 7]: 50%
growth inhibition [6, 8]: 68%
growth inhibition ([6]; at 50.0 µM): 54.1%

CCC(C)C(N)C(=O)NC(CC(N)=O)C(=O)NC(CC(C)C)C(=O)NC(CCCCN)C(=O)NC(C)C(=O)NC(CC(C)C)C(=O)NC(C)C(=O)NC(C)C(=O)NC(CC(C)C)C(=O)NC(C)C(=O)NC(CCCCN)C(=O)NC(CCCCN)C(=O)NC(C(=O)NC(CC(C)C)C(N)=O)C(C)CC (centres undefined)
growth inhibition [1, 7]: -2%
growth inhibition [1, 8]: 99% (active)
growth inhibition ([1]; at 50.0 µM): 93.3% (active)
growth inhibition [2, 7]: 6%
growth inhibition [2, 8]: 100% (active)
growth inhibition ([2]; at 50.0 µM): 94.2% (active)
growth inhibition [3, 7]: -3%
growth inhibition [3, 8]: 99% (active)
growth inhibition ([3]; at 50.0 µM): 93.8% (active)
growth inhibition [4, 7]: 4%
growth inhibition [4, 8]: 98% (active)
growth inhibition ([4]; at 50.0 µM): 92% (active)
growth inhibition [5, 7]: -6%
growth inhibition [5, 8]: 99% (active)
growth inhibition ([5]; at 50.0 µM): 93.6% (active)
growth inhibition [6, 7]: 0%
growth inhibition [6, 8]: 99% (active)
growth inhibition ([6]; at 50.0 µM): 92.8% (active)

O=C1C=Cc2ccccc2/C1=C/c1nc(-c2ccccc2)oc1O
growth inhibition [1, 7]: -2%
growth inhibition [1, 8]: 97% (active)
growth inhibition ([1]; at 50.0 µM): 89.5% (active)
growth inhibition [2, 7]: -15%
growth inhibition [2, 8]: 98% (active)
growth inhibition ([2]; at 50.0 µM): 91.8% (active)
growth inhibition [3, 7]: 17%
growth inhibition [3, 8]: 97% (active)
growth inhibition ([3]; at 50.0 µM): 49.5%
growth inhibition [4, 7]: 2%
growth inhibition [4, 8]: 97% (active)
growth inhibition ([4]; at 50.0 µM): 86.5% (active)
growth inhibition [5, 7]: 0%
growth inhibition [5, 8]: 98% (active)
growth inhibition ([5]; at 50.0 µM): 92.7% (active)
growth inhibition [6, 7]: 5%
growth inhibition [6, 8]: 97% (active)
growth inhibition ([6]; at 50.0 µM): 90% (active)

CN(C)c1ccc(C(C#N)(c2ccccc2)c2ccc(N(C)C)cc2)cc1
growth inhibition [1, 7]: 35%
growth inhibition [1, 8]: 87% (active)
growth inhibition ([1]; at 50.0 µM): 39.3%
growth inhibition [2, 7]: 14%
growth inhibition [2, 8]: 92% (active)
growth inhibition ([2]; at 50.0 µM): 96.2% (active)
growth inhibition [3, 7]: 48%
growth inhibition [3, 8]: 93% (active)
growth inhibition ([3]; at 50.0 µM): 94.2% (active)
growth inhibition [4, 7]: 1%
growth inhibition [4, 8]: 89% (active)
growth inhibition ([4]; at 50.0 µM): 59.8%
growth inhibition [5, 7]: 80% (active)
growth inhibition [5, 8]: 91% (active)
growth inhibition ([5]; at 50.0 µM): 97.5% (active)
growth inhibition [6, 7]: 16%
growth inhibition [6, 8]: 86% (active)
growth inhibition ([6]; at 50.0 µM): 43.5%

CN(C)c1ccc(C(=C2C=CC(=[N+](C)C)C=C2)c2ccc(N(C)C)cc2)cc1
growth inhibition [1, 7]: 99% (active)
growth inhibition [1, 8]: 90% (active)
growth inhibition ([1]; at 50.0 µM): 94.9% (active)
growth inhibition [2, 7]: 99% (active)
growth inhibition [2, 8]: 95% (active)
growth inhibition ([2]; at 50.0 µM): 95% (active)
growth inhibition [3, 7]: 99% (active)
growth inhibition [3, 8]: 95% (active)
growth inhibition ([3]; at 50.0 µM): 94.8% (active)
growth inhibition [4, 7]: 99% (active)
growth inhibition [4, 8]: 93% (active)
growth inhibition ([4]; at 50.0 µM): 87.2% (active)
growth inhibition [5, 7]: 99% (active)
growth inhibition [5, 8]: 91% (active)
growth inhibition ([5]; at 50.0 µM): 94.8% (active)
growth inhibition [6, 7]: 99% (active)
growth inhibition [6, 8]: 90% (active)
growth inhibition ([6]; at 50.0 µM): 91.2% (active)

COc1ccc2nc3cc([N+](=O)[O-])ccc3c(NNc3ccccc3)c2c1
growth inhibition [1, 7]: -2%
growth inhibition [1, 8]: -5%
growth inhibition ([1]; at 50.0 µM): 62.2%
growth inhibition [2, 7]: 5%
growth inhibition [2, 8]: -4%
growth inhibition ([2]; at 50.0 µM): 1.7%
growth inhibition [3, 7]: -2%
growth inhibition [3, 8]: -13%
growth inhibition ([3]; at 50.0 µM): 49.1%
growth inhibition [4, 7]: 3%
growth inhibition [4, 8]: -12%
growth inhibition ([4]; at 50.0 µM): 29.7%
growth inhibition [5, 7]: 3%
growth inhibition [5, 8]: 6%
growth inhibition ([5]; at 50.0 µM): 5%
growth inhibition [6, 7]: 0%
growth inhibition [6, 8]: -11%
growth inhibition ([6]; at 50.0 µM): 60.8%

CCC1CCCCN1C(=S)N/N=C(\C)c1ccccn1 (centres undefined)
growth inhibition [1, 7]: 29%
growth inhibition [1, 8]: 98% (active)
growth inhibition ([1]; at 50.0 µM): 90.5% (active)
growth inhibition [2, 7]: 19%
growth inhibition [2, 8]: 99% (active)
growth inhibition ([2]; at 50.0 µM): 94.1% (active)
growth inhibition [3, 7]: 28%
growth inhibition [3, 8]: 99% (active)
growth inhibition ([3]; at 50.0 µM): 89.8% (active)
growth inhibition [4, 7]: 21%
growth inhibition [4, 8]: 99% (active)
growth inhibition ([4]; at 50.0 µM): 91.7% (active)
growth inhibition [5, 7]: 21%
growth inhibition [5, 8]: 99% (active)
growth inhibition ([5]; at 50.0 µM): 90% (active)
growth inhibition [6, 7]: 23%
growth inhibition [6, 8]: 98% (active)
growth inhibition ([6]; at 50.0 µM): 90.5% (active)
